Screens from PubChem.
Giardia FBPA inh: qHTS Assay for Inhibitors of Fructose-1,6-bisphosphate Aldolase from Giardia Lamblia | AID 2451, 2010 | purified Giardia FBPA | A8B2U2 | Potency, µM (highest dose often 59.6 µM), most hits filed as inhibitors | 0.71% of 290,000 active; also: nearly all actives have a fitted effect of over 55% in size
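40 nM FBPA preincubated 10 min at RT with compound (up to 57.5 uM final), then substrate plus GAPDH/TPI/NAD/arsenate coupling and diaphorase/resazurin added. Fluorescence read after 20 min at RT, 525/598 nm.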
RE007 growth inh: qHTS Assay for Inhibitors of the HIV-1 protein Vpr. AID 651644, 2012. S. pombe RE007 Vpr strain, BacTiter-Glo ATP luminescence, 24 h. 0.21% of 360,000 active. Potency, µM (top dose mostly 92.2 µM), usual class: inhibitors; active = well fitted falling curve with a large enough effect; inconclusive = small, poorly fitted or top-dose-only effect; inactive = no such curve, though single readings can be large or run the other way; also: nearly all actives have a fitted effect of over 50% in size
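Fission yeast RE007 carrying one integrated HIV-1 vpr copy, seeded at OD 0.01 in PMG+AL medium with 23 nL pinned compound. Grown 24 h at 30 degrees; viability read by BacTiter-Glo luminescence after 5 min.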
TbPYK inhibitor: qHTS of Trypanosoma Brucei Inhibitors. pyruvate kinase (Trypanosoma brucei), Q57TT1. TbPYK enzyme, Kinase-Glo Plus ATP luminescence, 45 min. Potency, µM (doses to about 76.8 µM), actives largely listed as inhibitors. 0.12% of 410,000 active; also: nearly all actives have a fitted effect of over 50% in size
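Enzyme and substrate buffer are dispensed first and compound is pin-transferred. ADP at 130 uM final then starts the reaction, which runs 45 min at room temperature. Detection reagent is added for 10 min before luminescence is imaged.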
LmPK inh: qHTS Assay for Inhibitors of Leishmania Mexicana Pyruvate Kinase (LmPK); Potency, µM (top dose mostly 57.5 µM), most hits filed as inhibitors; AID 1721, 2009; 0.37% of 290,000 active; purified LmPK, Kinase-Glo ATP luminescence, 1 h
Target sequence (Q27686 whole entry, looked up): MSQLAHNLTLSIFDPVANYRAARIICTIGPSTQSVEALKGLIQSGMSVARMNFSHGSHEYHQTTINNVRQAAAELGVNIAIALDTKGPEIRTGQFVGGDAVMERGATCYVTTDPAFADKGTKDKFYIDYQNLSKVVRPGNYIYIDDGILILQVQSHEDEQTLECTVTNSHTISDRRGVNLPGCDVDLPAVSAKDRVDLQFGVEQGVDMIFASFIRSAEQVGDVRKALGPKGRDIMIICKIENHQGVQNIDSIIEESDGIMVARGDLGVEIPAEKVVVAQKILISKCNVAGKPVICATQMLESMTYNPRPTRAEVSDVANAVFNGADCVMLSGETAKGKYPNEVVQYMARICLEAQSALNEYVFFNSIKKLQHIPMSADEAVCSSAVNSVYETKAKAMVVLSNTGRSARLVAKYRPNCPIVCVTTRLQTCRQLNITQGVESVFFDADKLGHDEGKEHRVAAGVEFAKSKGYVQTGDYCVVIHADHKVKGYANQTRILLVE
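qHTS format; LmPK 0.1 nM; substrates PEP 0.5 mM and ADP 0.1 mM. One-hour room-temperature incubation, then coupled luciferase luminescence; 0.5 nM enzyme wells mark activation.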
Sm TGR inh: qHTS Assay for the Inhibitors of Schistosoma Mansoni Peroxiredoxins | AID 485364, 2010 | purified TGR, DTNB reduction, TNB absorbance 405 nm | Schistosoma mansoni thioredoxin glutathione reductase (TGR), Q962Y6 | 3% of 360,000 active | Potency, µM (doses to about 114 µM), usual class: inhibitors; also: nearly all actives have a fitted effect of over 60% in size
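Kinetic colorimetric format: TGR-catalysed, NADPH-driven DTNB reduction monitored via TNB absorbance. Enzyme dispensed at 20 nM; compound exposure 15 min at room temperature before reaction start.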
A number is an active result; n = inactive; u = inconclusive; x = no result given; [ ] = another dose, or the depositor's remark. Rows were chosen to be rich in hits. Some 3.3% of all compounds tested hit in one or more screens of this group. Unless noted, calls follow the shape of the dose curve; as a rule, active = well fitted curve in the direction sought with a large enough effect; inconclusive = small, poorly fitted or top-dose-only effect, or another doubt; inactive = no such curve, though single readings can be large; an effect the other way counts as inactive or inconclusive.

SMILES | Giardia FBPA inh | RE007 growth inh | TbPYK inhibitor | LmPK inh | Sm TGR inh
Cn1c(N)c(C(=O)COC(=O)C2CC(O)CN2S(=O)(=O)c2ccc(Cl)cc2)c(=O)n(C)c1=O (stereo unspecified) | n | n | n | n | n
CSc1ccccc1OCc1cc(C(=O)N(C)Cc2ccc3nsnc3c2)no1 | n | n | n | n | n
O=C1CS/C(=N\N=C\c2ccco2)N1c1ccccc1 | n | n | n | n | 14µM
COc1ccccc1OCc1ccc(C(=O)NC(C)(C)C)o1 | n | n | n | n | u
CCOC(=O)c1ccc(N2C(=O)C=CC2=O)cc1 | u | 5.6µM | 32µM | n | 0.5µM
COCCN(C(=O)CCc1nnc(CCc2c[nH]c3ccccc23)o1)C(C)C | n | n | n | n | n
COc1ccc(-n2ncc(C(=O)Nc3ccc4c(c3)OCCO4)c2C2CCN(C(=O)OC(C)(C)C)CC2)cc1 | x | x | n[15.4 µM] | x | n
CSc1ccccc1OCc1cc(C(=O)N(C)Cc2ccc(C)o2)no1 | n | n | u | n | 7.9µM
COc1cccc(CNc2ccc(F)c(Cl)c2)c1O | n | u | n | n | n
O=C(CSc1nnc(NC(=O)c2ccccc2[N+](=O)[O-])s1)NCC1CCCO1 (stereo unspecified) | x | n | n | n | n
Cc1ccc(C)c(OCCCC(=O)Nc2ccc(N3CCOCC3)cc2)c1 | n | x | x | n | n
S=C(Nc1ccc(Oc2ccccc2)cc1)Nc1cccnc1 | n | n | n | n | u
CCN1CCOC(CC(=O)Nc2cccc([N+](=O)[O-])c2)C1=O (stereo unspecified) | n | u | n | n | 11µM
Cc1c(NC(=O)c2cnn3cccnc23)c(=O)n(-c2ccccc2)n1C | n | n | n | n | n
O=C(CCc1ccc(O)c(O)c1)N/N=C/c1ccc2c(c1)OCO2 | x | n | n | u | 11µM
Cc1ccc(/C=c2\sc3n(c2=O)CN(c2cccc(Br)c2)CN=3)o1 | n | n | n | n | 25.1µM
O=C(Nc1cccc(Cl)c1)Nc1sccc1-c1nc2ccccc2s1 | n | n | n | n | n
CCn1nc(C)cc1C(=O)Sc1cccc(Br)c1 | n | n | n | n | 5.6µM
Cc1cc(N)ccc1N1CCCC1 | u | n | n | n | 5.01µM
COc1ccc(NC(=O)c2cc(-c3ccc(F)cc3OC(C)C)n[nH]2)c(OC)c1 | x | n | n | x | x
Cc1cc(NC(=O)CCS(=O)(=O)c2nc(-c3ccccc3)cc(C(F)(F)F)n2)no1 | n | n | n | n | 32µM
O=C1/C(=C/c2cccs2)SC(=S)N1NS(=O)(=O)c1ccccc1 | n | u | n | n | n
Cc1ccc(CN2CCNC(=O)C2CC(=O)N(Cc2c(C)nn(C)c2C)C2CC2)o1 (stereo unspecified) | n | n | n | n | 31.6µM
CC(=O)Nc1ccc(NC(C)=O)c(NC2OCC(O)C(O)C2O)c1 (stereo unspecified) | n | n | n | n | n
CCCOc1ccc(C2C(C(=O)/C=C/c3ccco3)=C(O)C(=O)N2CCN2CCOCC2)cc1OC (stereo unspecified) | 7.9µM | n | n | n[11.5 µM] | 8.9µM
SMILES | Giardia FBPA inh | RE007 growth inh | TbPYK inhibitor | LmPK inh | Sm TGR inh
NC(=O)c1ccsc1NC(=O)CCS(=O)(=O)c1ccccc1 | n | n | n | n | n
CC(C)NC(=O)c1ccc2c3n(nc2c1)-c1ccccc1CO3 | n | n | u | 13µM | n
COC(=O)C1=C(C)NC(=O)/C1=C\c1cc(C)n(-c2cc(C)cc(C)c2)c1C | n | 10µM | n | n | u
CCOC(=O)C(C(=O)OCC)C(C(=O)OCC)N1CCOCC1 (stereo unspecified) | n | n | u | n | 0.631µM
Cc1ccc(S(=O)(=O)N2CCCCC2)cc1C(=O)c1nccn1C | n | n | n | n | n[11.4 µM]
COC(=O)C1=C(O)/C(=C\c2cc(C)n(-c3ccccc3C)c2C)N=C1C | 7.06µM | n | n | n | 25.1µM
CC1=C(C)C(=O)C(CCCCC#CCCCC#CCO)=C(C)C1=O | 17.7µM | n | n | n | 8.91µM
